From PubChem BioAssay
This is a sample that favours compounds with a hit; in the whole collection about 6.1% have one here.
D3 ag: activates the human D3 dopamine receptor; D3R DiscoveRx beta-arrestin cells, luminescence, 90 min; max activation, %; 0.58% of 410,000 active; AID 652048; in the data active means max activation above about 30%; further: 0% is about no effect
Target sequence (P35462 whole entry, looked up): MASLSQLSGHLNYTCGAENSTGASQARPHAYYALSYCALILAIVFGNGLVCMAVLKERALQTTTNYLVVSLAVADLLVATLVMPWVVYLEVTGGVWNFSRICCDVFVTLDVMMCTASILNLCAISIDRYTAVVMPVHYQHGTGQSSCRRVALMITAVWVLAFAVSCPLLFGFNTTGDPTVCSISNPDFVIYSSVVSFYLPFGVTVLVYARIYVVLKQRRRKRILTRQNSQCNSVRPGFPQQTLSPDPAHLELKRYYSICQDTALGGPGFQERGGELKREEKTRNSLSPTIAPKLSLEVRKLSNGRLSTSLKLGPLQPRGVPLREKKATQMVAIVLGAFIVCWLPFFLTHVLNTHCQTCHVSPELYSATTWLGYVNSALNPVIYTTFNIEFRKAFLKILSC
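Cells at 1500/well, incubated overnight, then treated with pinned compounds (dopamine as control) for 90 min at 37 degrees C. DiscoveRx reagent added for 30 - 60 minutes at room temperature; luminescence read.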
D1 potentiator: enhances dopamine response at the human D1 receptor | HEK293 TREx D1 cells, calcium flux, dopamine EC20 potentiation | potentiation, % at 10 µM | 0.036% of 360,000 active | AID 504651; in the data active means potentiation above about 30%; further: 0% is about no effect
DRD3 antagonist: D3 dopamine receptor (human) antagonism; D3R cells, DiscoveRx beta-arrestin luminescence, antagonist mode; hits give low values; AID 652054; P35462; 2.5% of 360,000 active; max response, negative = inhibition, %; in the data active means max response below about -50%; inconclusive means no clear call, values can overlap the other calls; further: on the % scale 0 is the no-effect control and ±100 the full control effect
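Cells expressing the human receptor were seeded at 1500 cells/well, incubated overnight at 37 degrees C in 5% CO2, then exposed to library compounds with dopamine controls for 90 minutes at 37 degrees C before luminescent detection.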
D1 antag: blocks dopamine activation of the human D1 receptor; P21728; HEK293 TREx D1 cells, calcium flux, dopamine EC80; hits give low values; activity change, negative = inhibition, % at 10 µM; 3.2% of 360,000 active; AID 504652; in the data active means activity change below about -30%; further: on the % scale 0 is the no-effect control and ±100 the full control effect
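Antagonism measured as reduced calcium response to an EC80 dopamine addition following 180 s compound pre-read; cells were inducible HEK293 Trex D1 plated overnight at 30 C, read kinetically at 1 cycle/sec.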
D1 ag: activates the human D1 dopamine receptor; P21728; HEK293 T-REx D1 cells, calcium flux, agonist mode; activation, % at 2 µM; 1% of 360,000 active; AID 504660; in the data active means activation above about 30%; further: 0% is about no effect
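Inducible HEK293 T-REx D1 cells, force-coupled to calcium signalling, were plated at 4000 cells/well with tetracycline and held overnight at 30 C. After no-wash calcium dye loading, compound-evoked calcium rise over 180 s flagged agonists.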
Numbers without * were called inactive; u = inconclusive; x = not tested or not shown; ! = not confirmed by another sample.

SMILES | D3 ag | D1 potentiator | DRD3 antagonist | D1 antag | D1 ag
CN1CCCN(C2C3CC4CC(C3)CC2C4)CC1 (centres undefined) | -4 | -1 | -92* | 2 | 6
COc1ccc(OC)c(/C=C2\SC(=S)N(C(C(=O)O)c3ccccc3)C2=O)c1 (centres undefined) | 2 | -2 | 23 | -2 | 35*
COC(=O)C1=C(C)N(Cc2ccco2)C(=O)N[C@H]1c1ccc(Br)cc1 | x | -2 | x | 28 | -1
O=C1OC(N2C(=O)CC[C@H]2C(=O)Nc2ccc3c(c2)OCO3)c2ccccc21 (some centres undefined) | 16 | 0 | -12 | -5 | 1
Cn1nnnc1SCCCNCc1ccc(-c2cccc(Cl)c2)o1 | -18 | 4 | x | -57* | 100*
CCCn1ncc(OC)c(Cl)c1=O | 7 | -2 | 5 | -59* | -1
CCc1ccc(Nc2n[n+](-c3ccccc3)c(-c3cccc(C)c3)s2)cc1 | -6 | -8 | -52* | -16 | 4
COc1ccc(-n2c(-c3ccccc3F)nc3c(cnn3-c3ccc(C)cc3)c2=O)cc1 | -10 | -1 | x | -31* | 6
CN(C)CCNC(=O)Nc1ccc(F)cc1F | 3 | -6 | 3 | 13 | 0
Nc1nnc(SCC(=O)c2ccccc2)s1 | -5 | 4 | 7 | 1 | 1
CC1CCN(C(=O)COC(=O)c2n[nH]c3ccccc23)CC1 | -12 | -1 | -54* | -6 | 2
CCOC(=O)c1sc(N2C(=O)c3oc4cc(C)c(C)cc4c(=O)c3C2c2ccc(C)cc2)nc1C (centres undefined) | -11 | -4 | x | -23 | 0
CCOC(=O)c1c(C)n(CCNC(C)=O)c2ccc(OC)cc12 | 5 | -4 | 19 | -3 | 0
CC(C)CCn1c(=O)c2sccc2n2c(CCCC(=O)N3CCN(c4ccccn4)CC3)nnc12 | 2 | 0 | 16 | 13 | 1
Cc1nc(N)c(Cc2ccccc2F)c(N)n1 | 4 | -1 | 8 | -35* | 4
O=C(CN1CCCC1)Nc1nc(-c2ccc(Cl)cc2)cs1 | -9 | x | 0 | x | x
O=C(c1cccc(Cl)c1)N1CCC(c2nc3ccccc3[nH]2)CC1 | 5 | 1 | -1 | -7 | 0
Cc1ccc(NC(=O)Cc2coc3ccc(C(C)C)cc23)c(C)c1 | 10 | 2 | x | -9 | 5
COc1cccc(NC(=O)CCc2nc(-c3ccc(C(C)(C)C)cc3)no2)c1 | -2 | 3 | x | 4 | 3
CN1CCCC(CC2c3ccccc3Sc3ccccc32)C1 (centres undefined) | -79 | -1 | -68* | -41* | 53*
Oc1ccc2ccccc2c1-c1sc(Nc2ccccc2)n[n+]1-c1ccc(F)cc1 | 1 | -1 | -7 | -23 | 4
O=C(c1ccccc1NS(=O)(=O)c1ccc(Br)cc1)N1CCOCC1 | -15 | -4 | 0 | -33* | 4
COc1ccc(OC)c(NC(=O)c2nc(S(=O)(=O)Cc3ccc(F)cc3)ncc2Cl)c1 | -24 | 1 | x | -35* | 4
COc1ccc(CNC(=O)Cc2cn(C)c3ccccc23)c(OC)c1 | -7 | 7 | 3 | 0 | 2
CC(=O)c1sc2nc(-c3ccc(C)cc3)c3c(c2c1N)CCCC3 | 52* | -4 | 68 | 3 | 4
SMILES | D3 ag | D1 potentiator | DRD3 antagonist | D1 antag | D1 ag
CCc1ccc(NC(=O)C2CCN(c3cc(C)nc4c(-c5ccc(Cl)cc5)c(C)nn34)CC2)cc1 | 6 | -3 | x | 7 | 0
O=C(CN1C(=O)c2cccnc2Oc2ccc(Cl)cc21)N1CCOCC1 | -2 | 2 | -8 | 3 | 1
O=C(C1CCCCN1S(=O)(=O)c1ccccc1)N1CCN(C(c2ccccc2)c2ccccc2)CC1 (centres undefined) | -22 | 2 | -3 | -30* | 8
CN(C)CCCN(C(=O)c1ccc2c(c1)CCCC2)c1nc2ccc(Cl)cc2s1 | -10 | -6 | -88* | 9 | 18
COc1ccc(-c2[nH]c(-c3ccccc3)nc2SCC(=O)Nc2ccc3c(c2)OCO3)cc1 | -5 | -1 | x | -12 | 0
COc1ccc(Nc2nc(Nc3ccc(OC)cc3)nc(-n3[nH]c(=O)c(C)c3C)n2)cc1 | -16 | -2 | -59* | -3 | 2
O=C(c1ccccc1)c1coc2c1C(=O)c1ccccc1C2=O | -7 | -3 | -13 | -10 | 2
COc1ccc(CCC(=O)OCc2csc(CC(=O)Nc3ccccc3C)n2)cc1 | -8 | -5 | -13 | -4 | 6
COc1cc(OC)cc(C(=O)NCC2CCCN(C(=O)c3oc(C)cc3C)C2)c1 (centres undefined) | 0 | -1 | 13 | -9 | 3
Cc1cc[n+](CC(=O)Nc2ccccc2)cc1 | -4 | 1 | 3 | 21 | 1
COC(=O)CCSc1cc([N+](=O)[O-])cc2c1c(C1OCCO1)nn2-c1ccccc1 | -4 | 4 | -8 | -36* | 19
COC(=O)c1ccc(COC(=O)C(NC(=O)Cc2ccccc2)C(C)C)cc1 (centres undefined) | 0 | 2 | -7 | -32* | 6
CCOC(=O)c1ccccc1NC(=O)c1c(-c2ccccc2)noc1C | 10 | -6 | x | -10 | 32*
Cc1cccc(NC(=O)Nc2nnc(N3CCCC3)s2)c1 | -7 | -4 | x | -1 | 8
COc1cccc(C(=O)NNC(=O)CCN2CCN(c3ccccc3)CC2)c1 | 9 | x | u | x | x
CC(C)Sc1nnc(SCC(=O)NCCCN2CCCC2=O)s1 | 3 | 0 | 16 | 6 | 3
CCCCn1c(C)cc2c(c1=O)C1O[C@](c3ccc(OC)cc3)(Cc3cc(OC)c(OC)cc31)O2 | x | -3 | x | 14 | 3
CCOc1ccc(/C(O)=C2/C(=O)C(=O)N(c3ncccn3)C2c2ccccc2)cc1 (centres undefined) | -3 | -1 | 2 | 11 | 8
CC(=O)N1CCc2c(sc(NC(=O)c3ccc([N+](=O)[O-])o3)c2C#N)C1 | -12 | 0 | -59* | -7 | 0
O=C1c2ccccc2NC(c2ccc(Cl)cc2Cl)N1Cc1ccccc1 (centres undefined) | 3 | -3 | -53* | -14 | 3
CC(C)(C)NCC(O)c1ccc(O)c(CO)n1 (centres undefined) | -5 | x | x | x | x
COc1ccc(N(C)S(=O)(=O)c2ccc3c(c2)n(C)c(=O)c(=O)n3C)cc1 | -12 | -2 | x | 6 | -2
O=C(Oc1ccccc1N1C(=O)C2CC=CCC2C1=O)c1ccc(Br)cc1 (centres undefined) | -10 | -7 | -5 | -10 | 1
CC1CCN(C(=O)CCc2nc3cc(S(=O)(=O)N(C)C)ccc3n2C)CC1 | 3 | 11 | 20 | -32* | 0
O=C(O)C(=Cc1ccc([N+](=O)[O-])cc1)c1cccc(Cl)c1 | 4 | x | 9 | x | x
CCC(C(=O)Nc1ccc(C(=O)N2CCCC2)cc1)c1ccccc1 (centres undefined) | -1 | -6 | -15 | 4 | 37*
Cc1ccc(C)c(CN2CCC(CNC(=O)Nc3ccc(F)c(Cl)c3)CC2)c1 | -21 | -5 | -66* | -9 | 21
Cc1nc2c(-c3ccc(F)cc3)c(C)nn2c(C)c1CCC(=O)NCc1cccc(Cl)c1 | -3 | -7 | x | -39* | 2
CCOc1cc(/C=N/NC(=O)c2ccc(CN3CCOCC3)cc2)ccc1OC | -4 | -3 | 3 | 6 | 2
